This is an account of results in PubChem BioAssay AID1508602 (The Scripps Research Institute Molecular Screening Center, 2020).

Molecules are shown by their SMILES. Out of some 650,000 compounds screened, about 6,800 (1%) were called active. No stated cut-off is given here; in the data, active means activation above about 4.9%; inactive means the rest. The entries come from a sample that favours actives as a whole.

Sequence of G-protein coupled receptor 151 (Homo sapiens) (Q8TDV0 whole entry, looked up): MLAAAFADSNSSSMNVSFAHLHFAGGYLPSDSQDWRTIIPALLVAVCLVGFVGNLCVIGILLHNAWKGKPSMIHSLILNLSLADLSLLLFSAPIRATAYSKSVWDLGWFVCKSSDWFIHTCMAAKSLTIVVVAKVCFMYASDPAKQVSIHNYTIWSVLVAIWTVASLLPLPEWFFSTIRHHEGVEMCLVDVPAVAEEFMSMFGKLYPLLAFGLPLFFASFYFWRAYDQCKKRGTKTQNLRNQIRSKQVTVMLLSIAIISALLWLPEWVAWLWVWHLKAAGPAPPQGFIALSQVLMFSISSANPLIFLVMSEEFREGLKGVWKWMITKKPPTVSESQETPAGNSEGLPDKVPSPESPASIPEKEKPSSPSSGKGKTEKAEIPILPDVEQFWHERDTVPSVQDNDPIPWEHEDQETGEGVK

The assay has as its target G-protein coupled receptor 151 (Homo sapiens) (UniProt Q8TDV0). The assay can be described thus: activates the human receptor GPR151, primary screen, cell-based, PathHunter beta-arrestin, luminescence (AID 1508602).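 Further: 0% = median of compound wells and 100% = cells with positive control.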 The settings on record: PathHunter beta-arrestin GPR151 cells, at 11.2 µM, active compounds read high.
On to `Cc1ccc(/C=N/Nc2nc3c(c(=O)[nH]c(=O)n3C)n2CC(O)COC(C)C)cc1` (centres undefined), for which the activation is -0.049% (inactive). In the case of `CCOc1ccc(C(=O)Nc2ccc(C(=O)OC)cc2)cc1[N+](=O)[O-]` it was 1.51% (inactive); in that of `O=C(Cn1nc(-c2ccc3c(c2)OCCO3)ccc1=O)Nc1cccc(C(=O)NC2CC2)c1`, 0.799% (inactive); in that of `CCN(CC)C1CCN(C(=O)c2cc(COc3ccc4ncccc4c3)on2)C1` (centres undefined), 5.71% (active). With `Oc1oc(-c2cccc3ccccc23)nc1C=Nc1ccc2ccccc2c1`, the activation was -1.09% (inactive). In the case of `CCSc1nc2sccn2c(=O)c1C(=O)NC(Cc1ccccn1)C(F)(F)F` (centres undefined) it was 4.95% (active); in that of `COc1ccc(CC2(CCC(=O)NCCCn3ccnc3)CCC(=O)N2)c(F)c1` (centres undefined), -0.719% (inactive). In the case of `CCC(C)C(=O)NCc1nnc2n1CCN(C(=O)c1sc(C)nc1C)CC2` (centres undefined), the activation is -0.99% (inactive). In the case of `CCCn1c(=N)c(C(=O)NCc2ccc(C)cc2)cc2c(=O)n3ccccc3nc21` it was 1.57% (inactive). In the case of `O=C(c1cccc(NS(=O)(=O)c2ccc(Cl)cc2)c1)N1CCCC1` it was -1.72% (inactive); in that of `O=C(Nc1nc2c(ccc3ccccc32)s1)c1cccc(Oc2ccccc2)c1`, 1.27% (inactive). In the case of `CCCCOc1ccccc1CNCC` it was 6.95% (active). As for `O=C1NC(=O)c2cc(N3C(=O)c4cccc([N+](=O)[O-])c4C3=O)ccc21`, the activation is -0.912% (inactive). In the case of `COc1cccc(/C=N/NC(=O)CSc2nc(C)cc(C)n2)c1OC` it was 1.66% (inactive); in that of `Cc1ccc([N+](=O)[O-])cc1NC(=O)CC12CC3CC(CC(C3)C1)C2`, 2.69% (inactive). In the case of `CCc1ccc(-c2oc(C)c(C)[n+]2[O-])cc1` it was -2.56% (inactive). In the case of `O=C(NNC(=S)NC(=O)c1ccccc1[N+](=O)[O-])c1ccc(O)cc1` it was -0.124% (inactive); in that of `Cc1cc(C)c(/C=N/NC(=O)c2nnn(-c3nonc3N)c2CN(C)C)c(C)c1`, -0.818% (inactive). As for `CC(C)c1nc2sc3c(NCCCO)ncnc3c2c2c1COC(C)(C)C2`, the activation is 1.25% (inactive).

As to `O=C(CC1=CCCCC1)NCC1Cc2cc(F)cc(-c3cncnc3)c2O1` (centres undefined), the activation is -1.03% (inactive). In the case of `COc1cccc(C=O)c1OC(=O)c1ccc(Cl)c([N+](=O)[O-])c1` it was 1.65% (inactive); in that of `NC(=O)C1CCN(C(=O)c2ccc(-c3ccccc3)cc2)CC1`, 5.25% (active). In the case of `c1ccc(CN2CCC(Nc3nnnn3-c3ccccc3)CC2)cc1`, the activation was 0.295% (inactive). For `O=C(Cc1cccs1)N1CCCCC1c1nc2ccccc2[nH]1` (centres undefined), the activation is 0.204% (inactive).

On to `O=C1CCCC2=C1C(c1ccccc1[N+](=O)[O-])c1c([nH]c(=O)[nH]c1=O)N2` (centres undefined), for which the activation is -0.211% (inactive).

Consider `Cc1ccc(Cl)cc1NC(=O)CSc1nnc(-c2ccc(N)cc2)n1C`, for which the activation was 0.746% (inactive). Turning to `O=C(NCCOc1ccccc1)c1cnc(Nc2cccnc2)s1`, the activation was 0.0811% (inactive).

For the molecule `NC(=O)C1CCN(C(=O)c2ccc(C(F)(F)F)cc2)CC1`, the activation was -0.735% (inactive). Take `O=C(CCc1nnc(CCCCc2ccccc2)o1)N1CCC(N2CCSCC2)CC1`: the activation was 7% (active). In the case of `O=C(CSc1ccc(F)cc1)Nc1cccc2ccccc12` it was 7.44% (active); in that of `Cc1ccc(OCCN2CCNCC2)c(Cl)c1`, 0.0124% (inactive).

Turning to `C=CCOc1ccc(/C=C2\C(=O)N(c3ccc([N+](=O)[O-])cc3)N=C2c2ccccc2)cc1`, the activation is -2.33% (inactive).

Take `COc1ccc(N2C(=O)C3CCCN3C2c2cc(OC)c(OC)cc2OC)cc1` (centres undefined): the activation is -1.11% (inactive). As for `COc1cccc(C(=O)Nc2ccc(N3CCCC3=O)cc2)c1`, the activation was -9.98% (inactive). In the case of `CC(C)(C)OC(=O)N1CCC[C@H](Cn2cc(C(=O)O)nn2)C1` it was 6.74% (active); in that of `O=C1/C(=C\c2ccccc2)C(N2CCOCC2)=NN1c1ccc([N+](=O)[O-])cc1`, 6.57% (active).

On to `Cc1nc(N2CCN(C)CC2)c2c(C)c(C(=O)NC3CCCCC3)sc2n1`, for which the activation was 0.833% (inactive). In the case of `CC(C)C[C@H]1NC(=O)[C@@H]2C[C@H](NCc3ccccc3)CN2C1=O` it was 2.09% (inactive); in that of `O=C1NC2(CCCC2)C(=O)N1Cc1nnc(-c2ccccc2Br)o1`, 0.439% (inactive); in that of `Cc1cccc(CN2CCN3C(=O)[C@H](Cc4cnc[nH]4)NC(=O)[C@H]3C2)n1`, 0.592% (inactive). In the case of `O=C(NCCOc1ccccc1)c1cnc(N2CCN(c3ccccn3)CC2)s1`, the activation is 7.58% (active).

As to `NC(=O)c1nc(-c2cccc(Cl)c2)nc2c1[nH]c(=O)n2-c1ccccc1`, the activation is -0.457% (inactive). Regarding `Cc1ccc(-c2nnc(NCc3ccccc3)c3ccccc23)cc1S(=O)(=O)N1CCOCC1`, the activation is -0.185% (inactive). In the case of `CCC(C)NC(=O)c1sc2nc(C)nc(N3CCCCC3)c2c1C` (centres undefined) it was 2.24% (inactive); in that of `CC(C)Cn1c(=O)c2c(nc3n2CCCN3c2ccc(Br)cc2)n(C)c1=O`, -0.288% (inactive); in that of `COc1ccc(C(=O)Nc2ccc(S(=O)(=O)NC(C)C)cc2)cc1`, 5.49% (active). Turning to `COCCN1C(=O)c2ccc(C(=O)Nc3ccc(C(=O)O)cc3)cc2C1=O`, the activation is -0.197% (inactive). With `Cc1ccc(CNC(=O)CSc2nc3ccccc3c(=O)n2CC2CCC(C(=O)NCc3ccco3)CC2)cc1` (centres undefined), the activation was -0.182% (inactive). For the molecule `Cc1ccc(S(=O)(=O)NCC(c2cccnc2)N2CCN(c3ccc(F)cc3)CC2)cc1` (centres undefined), the activation was 4.96% (active). In the case of `CC1CCN(CCCNc2nc(=S)[nH]c3ccccc23)CC1` it was -3.01% (inactive); in that of `C#CCN=Cc1c(O)n(CC)c(=S)n(CC)c1=O`, -0.872% (inactive); in that of `CC(=O)Nc1ccc(NC(=O)/C=C\C(=O)O)cc1C`, 2.3% (inactive). In the case of `c1ccc(Nc2nccc(Nc3ccc(N4CCOCC4)cc3)n2)cc1` it was 2.16% (inactive). In the case of `COc1cccc(-c2ocnc2C(=O)Nc2ccc3nc(-c4cccnc4)oc3c2)c1` it was 7.47% (active). With `CC(NS(=O)(=O)c1ccc([N+](=O)[O-])cc1)C(=O)N/N=C/c1ccc(O)cc1` (centres undefined), the activation is 0.173% (inactive). In the case of `CCc1cc(C(=O)COc2ccc([N+](=O)[O-])cc2)c(O)cc1O` it was -0.273% (inactive). In the case of `CC(=O)Oc1cc2c(C(=O)NCCN3CCOCC3)c(C)oc2c2ccccc12` it was 7.59% (active). As to `CCCn1ncc(CN2CCN(C3CCN(C(C)C)CC3)C(CCO)C2)c1C` (centres undefined), the activation is 1.43% (inactive). In the case of `O=C(O)COc1ccc(NC(=O)/C=C/c2ccco2)cc1` it was 3.09% (inactive). In the case of `CC(C)NS(=O)(=O)c1ccc(OCC(=O)NC2CCCCCC2)cc1` it was -1.64% (inactive); in that of `COc1ccccc1C1CCCN1C(=O)C1CCN(c2nc(C)c3ccccc3n2)CC1` (centres undefined), 11.3% (active); in that of `COc1ccc(C(=O)c2snc(Nc3ccccc3)c2N)cc1`, 0.834% (inactive). In the case of `CN(CC(=O)Nc1ccccc1Cl)S(=O)(=O)c1ccc(F)cc1` it was -1.27% (inactive); in that of `COc1ccc(CCNc2ncnc3c2nc(Nc2cccc(N(C)C)c2)n3C(C)C)cc1`, -3.07% (inactive); in that of `O=C(Nc1ccccc1)NC1(C(=O)Nc2ccc(F)cc2F)CCCCC1`, 0.408% (inactive).

As for `O=C(Cn1c(NCCO)nc2ccccc21)c1ccc(Cl)cc1Cl`, the activation was 7.58% (active).

`COC(=O)C1(C)NC(c2ccccc2OC)C2C(=O)N(c3ccccc3)C(=O)C21` (centres undefined): the activation is 5.08% (active). In the case of `COc1cccc(/C=C2\C(=O)NC(=O)N(c3ccccc3Cl)C2=O)c1` it was 1.26% (inactive); in that of `CC(Nc1n[nH]c(=O)[nH]c1=O)C(=O)N/N=C/c1cccnc1` (centres undefined), -0.752% (inactive). In the case of `CC(C)C[C@@H]1NC(=O)[C@H]2CN(Cc3ccccc3Cl)CCN2C1=O` it was 1.34% (inactive); in that of `COc1ccc(NC(=O)c2ccc(F)c3ccccc23)cc1`, 0.361% (inactive); in that of `O=C(CC1C(=O)NCCN1Cc1ccc2ccccc2c1)NCCCn1cccn1` (centres undefined), 5.94% (active). In the case of `CCOC(=O)C1=C(C)OC(N)=C(C#N)C1c1ccc2c(c1)OCO2` (centres undefined) it was 0.198% (inactive); in that of `COc1ccc(C(=O)N2CCC(C(N)=O)CC2)cc1OC`, 1.14% (inactive). For `O=C1c2ccccc2C(=O)C1(Nc1ccc(-c2ccccc2)cc1)c1ccccc1`, the activation is 0.902% (inactive). In the case of `CCc1ccc(NC(=O)CN2C(=O)CSC(C)C2=O)cc1` (centres undefined) it was -0.109% (inactive). In the case of `CC1(C)C(=O)C2(C(=O)Nc3cccc(C(F)(F)F)c3)CCC1C2` (centres undefined) it was -0.111% (inactive). In the case of `O=c1cc(-c2cc3cc(Cl)ccc3oc2=O)c2ccc(O)cc2o1` it was -0.104% (inactive); in that of `CCOc1ccccc1-c1cc(C(=O)N2CCOCC2)c2ccccc2n1`, 13.1% (active). For `CC(=O)Nc1nc(C(=O)Nc2nc(-c3sc(C)nc3C)cs2)cs1`, the activation is 5.72% (active). In the case of `O=C1CC(c2nc3ccccc3n2CC(O)COc2ccccc2)CN1c1ccccc1` (centres undefined) it was 1.94% (inactive); in that of `CC1CCCCN1C(=O)c1cc2c(=O)n(C)c3ccccc3c2s1` (centres undefined), 5.42% (active); in that of `O=C1CCCN1CCn1cnc2c(NCc3nc4ccccc4[nH]3)nc(N3CCc4ccccc4C3)nc21`, -1.26% (inactive). In the case of `COc1cc(CN2CCN(C3CCCC3)C(CCO)C2)cc(OC)c1OC` (centres undefined) it was -0.445% (inactive); in that of `CCC(=O)NC(c1nnc2n1CCN(Cc1ccc3cccnc3c1)CC2)C(C)C` (centres undefined), 0.149% (inactive); in that of `O=C(Nc1ccccc1C(F)(F)F)c1cc(S(=O)(=O)N2CCCCCC2)ccc1F`, 0.584% (inactive). In the case of `Cc1ccc(C(=O)Oc2ccccc2/C=N/N=C2\NC(=O)C(CC(=O)O)S2)cc1` (centres undefined) it was 7.49% (active). As for `COc1ccc(S(=O)(=O)Oc2ccc(Cl)c3cccnc23)cc1OC`, the activation is 2.28% (inactive).

Turning to `CCOC(=O)c1sc2nc(SCC(=O)NCc3ccccc3Cl)n(Cc3ccc(Cl)cc3)c(=O)c2c1C`, the activation was -0.0258% (inactive). In the case of `c1cnc(N2CCN(Cc3cccc4ccccc34)CC2)nc1` it was 0.32% (inactive); in that of `O=C1NC2(CCN(CC(=O)N3CCCCC3)CC2)Nc2ccccc21`, -0.0006% (inactive).

For `COc1ccc(CN2CCNC(=O)C2CC(=O)N2CCCCC2)cc1OC` (centres undefined), the activation was 1.79% (inactive). In the case of `COc1ccc(/C=C(\C#N)C(=O)Nc2ccc(F)cc2)c(OC)c1` it was 6.94% (active); in that of `Cc1cc2c(cc1C)NC(CC(=O)Nc1ccc(Cl)cc1Cl)C(=O)N2` (centres undefined), -1.58% (inactive).
